“And” between values parts separate entries of the source, which are not always exact repeats. Equal values may be shown once. Inconclusive results are not listed. A call without a number means that no potency is given here. A number with no mark means an inactive call. The source made the active and inactive calls. The call rests on the fitted dose curve; in most records, active means well fitted cell-killing curve with a large enough effect in the repeat runs; inconclusive means weak or mixed curves, or effect the other way; inactive means flat fitted curve, though single readings scatter.
Potency means the concentration at half of the fitted maximal effect.

This experiment can be described thus: qHTS assay to identify small molecule antagonists of the androgen receptor (AR) signaling pathway using the MDA cell line in the presence of 0.5 nM R1881 - cell viability counter screen (AID 1259242). Further: nearly all actives have a fitted effect of over 45% in size. The settings on record: MDA-kb2 viability, CellTiter-Fluor protease fluorescence, 16 h; series mostly up to 92.4 µM; viability change, negative = cytotoxic: at the top concentration. The text has this: U.S. Tox21 Program National Center for Advancing Translational Sciences [NCATS] NIH Chemical Genomics Center [NCGC] U.S. Environmental Protection Agency [EPA] National Institutes of Environmental Health Sciences [NIEHS] National Toxicology Program [NTP] U.S. Food and Drug Administration [FDA] Tox21 Assay Overview: Androgen receptor (AR) is an important member of the nuclear receptor family. Its signaling plays a critical role in AR-dependent prostate cancer and other androgen related diseases. Considerable attention has been given in the past decades to develop methods to study and screen for the environmental chemicals that have the potential to interfere with metabolic homeostasis, reproduction, developmental and behavioral functions. Therefore AR binding assay for screening androgen antagonists can be used to identify potential endocrine disruptors. MDA-kb2 cells (from ATCC, deposited by Wilson et al.) were used to screen for AR inhibitors against Tox21 compound libraries. These cells are human breast carcinoma cells that were stably transfected with a luciferase reporter gene under control of the MMTV promoter that contains response elements for both androgen receptor (AR) and glucocorticoid receptor (GR). The current screening for identification of AR inhibitors against Tox21 libraries used lower concentration of (0.5 nM) R1881 as a stimulator. The cytotoxicity of the Tox21 compound libraries against MDA-kb2 cell line was tested by measuring live-cell protease activity using CellTiter-Fluor assay in the same wells.
Tox21 Assay Protocol Summary: MDA-kb2 cells (cells cultured without CO2) were dispensed at 3,000 cells/well in 4 uL of culture medium into white wall/solid-bottom 1536-well plates (Corning Life Sciences, Corning, NY) using a Multidrop Combi (ThermoFisher Scientific, Waltham, MA) dispenser. After the assay plates were incubated at a 37C and 0% CO2 for 5 hr, 23 nL of compounds dissolved in DMSO, positive controls or DMSO only was transferred to the assay plate by a Pintool station (Kalypsys, San Diego, CA). The transfer of compounds was followed by the addition of 1 uL of 0.5 nM (final concentration) agonist (R1881)/culture medium using a Flying Reagent Dispenser (FRD, Aurora Discovery, San Diego, CA). The plates were incubated at 37C and 0% CO2 for 16 hr. For cytotoxicity assay, 1 uL of CellTiter-Fluor reagent (Promega Corporation, Madison, WI) was added to each well using the FRD and after 30 min incubation at 37C and 0% CO2, The fluorescence intensity was measured using ViewLux plate reader (PerkinElmer, Shelton, CT).
A general note: qHTS replaces the single test concentration by a dilution series.
Regarding `NC(=O)CN1CCCC1=O`, the Potency result was “inactive”.

As for `O=P(OCCCl)(OCCCl)OCCCl`, the Potency result is “inactive”.

As for `ClC(Cl)=C(Cl)C(Cl)=C(Cl)Cl`, the Potency result was “inactive”.

Take `C[N+](C)(C)CC(=O)[O-]`: the Potency result was “inactive”.

Take `CC(C)(c1ccccc1)c1ccc(O)cc1`: the Potency entry was “inactive”.

Turning to `COc1ccc(CO)cc1`, the Potency entry was “inactive”.

On to `ClCC(Cl)CCl`, for which the Potency entry is “inactive”.

As to `CCOS(=O)(=O)OCC`, the Potency entry was “inactive”.

As to `O=S(=O)(O)C(F)(F)C(F)(F)C(F)(F)C(F)(F)C(F)(F)C(F)(F)C(F)(F)C(F)(F)F`, the Potency entry was “inactive”.

For `CC(C)(O)C(=O)Nc1ccc([N+](=O)[O-])c(C(F)(F)F)c1`, the Potency result is “inactive”.

On to `C[C@]12CCC(=O)C=C1CC[C@@H]1[C@@H]2CC[C@@]2(C)[C@H]1CC[C@]2(C)O`, for which the Potency entry was “inactive”.

As for `CC1CC(=O)O1` (stereo not given), the Potency result is “inactive”.

For the compound `CCOC(=O)c1ccccc1N`, the Potency result was “inactive”.

For `COP(=S)(OC)Oc1ccc(Sc2ccc(OP(=S)(OC)OC)cc2)cc1`, the “viability change, negative = cytotoxic” value is -5.85% [at 42.5 µM].

Turning to `N#CCCCCC#N`, the Potency entry was “inactive”.

In the case of `C=CC(Cl)CCl` (stereo not given), the Potency result was “inactive”.

Regarding `CCCCOCC1CO1` (stereo not given), the Potency entry is “inactive”.

`CC(C)(c1ccc(OCC2CO2)cc1)c1ccc(OCC2CO2)cc1` (stereo not given): the Potency entry is “inactive”.

As for `COc1ccc(C=O)cc1OC`, the Potency entry is “inactive”.

Regarding `Cc1ccc([N+](=O)[O-])cc1`, the Potency result was “inactive”.

In the case of `CC1=C(C(=O)Nc2ccccc2)SCCO1`, the Potency result is “inactive”.

As for `COP(=S)(OC)SCn1nnc2ccccc2c1=O`, the Potency entry is “inactive”.

On to `Clc1cccc(Cl)c1`, for which the Potency result was “inactive”.

Take `OCCOCCO`: the Potency result was “inactive”.

In the case of `C[C@]12CC[C@H]3[C@@H](CCC4=CC(=O)CC[C@@H]43)[C@@H]1CC[C@@H]2O`, the Potency result was “inactive”.

Turning to `CC(C)CON=O`, the Potency result is “inactive”.

`[Cl-].[Cl-].[Cl-].[Fe+3]`: the Potency result is “inactive”.

On to `CCCCCCCC[N+](C)(CCCCCCCC)CCCCCCCC`, for which the Potency is 17.2 µM (active) and 3.44 µM (active) and 15.4 µM (active).

For `CSc1nc(NC(C)C)nc(NC(C)C)n1`, the Potency result was “inactive”.

With `O=[N+]([O-])c1ccc(Nc2ccccc2)cc1`, the “viability change, negative = cytotoxic” value was -19.9%.

Take `COP(=O)(NC(C)=O)SC` (stereo not given): the Potency entry was “inactive”.

As for `Nc1ncn[nH]1`, the Potency result was “inactive”.

As for `CCCCSP(=O)(SCCCC)SCCCC`, the Potency result was “inactive”.

With `CN(C)c1nc(=O)n(C2CCCCC2)c(=O)n1C`, the Potency result was “inactive”.

On to `CCC[CH2][Sn]([Cl])([CH2]CCC)[CH2]CCC`, for which the Potency was 1.09 µM (active) and 686 nM (active).

As to `CC(C)(C#N)N=NC(C)(C)C#N`, the Potency entry is “inactive”.

With `O=C1CCCO1`, the Potency entry was “inactive”.

On to `NN=C(N)N`, for which the Potency result is “inactive”.

As to `CCOP(=S)(OCC)OP(=S)(OCC)OCC`, the Potency result was “inactive”.

Consider `ClCc1ccccn1`, for which the Potency result was “inactive”.

Source of the values: PubChem BioAssay (Tox21).
